The campaign covered roughly 360,000 compounds. About 3,500 (0.97%) were called active.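 How the source made its calls: active means activation above a per-plate cutoff, the mean activation of sample wells on that plate plus 3 SD (cut at about 8% in these data); inactive means the rest.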 The full list was thinned out, with actives kept by preference.
These compounds were tested against Melanocortin receptor 4 (Homo sapiens) (UniProt P32245) (assay: activators of MC4R beta-arrestin recruitment – cell-based, luminescence, agonist arm of biased-ligand search, primary screen (AID 540308)). Details: U2OS MC4R beta-arrestin complementation, at 8.9 µM, stronger effect = higher value, percent of melanotan II response, DMSO zero.
Sequence of Melanocortin receptor 4 (Homo sapiens) (P32245 whole entry, looked up): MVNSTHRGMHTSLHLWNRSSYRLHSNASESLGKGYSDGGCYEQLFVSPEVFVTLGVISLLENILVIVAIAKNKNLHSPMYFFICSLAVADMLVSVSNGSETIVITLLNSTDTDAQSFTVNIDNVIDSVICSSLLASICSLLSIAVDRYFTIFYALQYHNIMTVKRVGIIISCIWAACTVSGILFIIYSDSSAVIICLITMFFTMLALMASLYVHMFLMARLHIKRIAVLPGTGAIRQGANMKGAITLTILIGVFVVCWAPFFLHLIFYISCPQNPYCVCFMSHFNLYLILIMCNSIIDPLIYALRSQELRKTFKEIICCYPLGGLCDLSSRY

Row | Compound | activation
1 | COc1cc(/C=C(\C#N)C(=O)Nc2ccc3ccccc3c2)c([N+](=O)[O-])cc1OC | 20.1% (active)
2 | CC1CCN(C(=S)c2ccc(-c3ccc(Cl)cc3Cl)o2)CC1 | 2.82% (inactive)
3 | Cn1c(SCC(=O)Nc2cccc(NC(=O)c3cccs3)c2)nnc1-c1ccncc1 | 0.46% (inactive)
4 | CCCCN(C=O)c1c(CC)nc2c(OCCC3CCCCC3)cccn12 | -0.53% (inactive)
5 | Cn1c(NCc2cccnc2)nc2cc(-c3ccc(F)cc3)sc2c1=O | 1.42% (inactive)
6 | Clc1ccc2nc(-c3ccccc3)nc(C(Cl)Cl)c2c1 | 1.35% (inactive)
7 | O=C(Nc1cccc2ncccc12)c1ccc(-c2ccc(Cl)cc2Cl)o1 | 20.2% (active)
8 | CC(c1ccco1)N(C(=O)Nc1ccccc1)C1CCCCC1 (stereo not drawn) | -3.36% (inactive)
9 | OC(c1ccccc1)c1nc(-c2cnc3ccccc3c2)cs1 (stereo not drawn) | -1.73% (inactive)
10 | O=C(OCc1cn(-c2ccc(Cl)c(Cl)c2)nn1)c1ccccc1Cl | 16.5% (active)
11 | CCCS(=O)(=O)NC(=O)C1(C)CCCN(C(=O)c2ccnc(Cl)c2)C1 (stereo not drawn) | -0.96% (inactive)
12 | Cc1ccc(C(=O)Cn2cc([N+](=O)[O-])nc2C)cc1 | -1.74% (inactive)
13 | CC(=O)Nc1cc(-c2ccc(N3CCN(C)CC3)cc2)cn2c(-c3ccc(F)cc3)cnc12 | 0.23% (inactive)
14 | COc1cc(/C=C2\Oc3ccc(C#Cc4ccc(O)cc4)cc3C2=O)cc(OC)c1 | 10.2% (active)
15 | O=C(COC(=O)c1ccc[nH]c1=O)Nc1ccc2c(c1)OC(F)(F)O2 | -2.05% (inactive)
16 | CCCS(=O)(=O)NC(=O)C1(C)CCCN(C(=O)c2cc(C)on2)C1 (stereo not drawn) | 1.12% (inactive)
17 | CSc1nc2sc3c(c2c(=O)[nH]1)CCc1ccccc1-3 | 12.4% (active)
18 | C#CCNC(=O)[C@H](Cc1ccc(C(=O)c2ccccc2)cc1)NC(=O)OC(C)(C)C | -0.75% (inactive)
19 | CCCCCCCCCCOC(=O)Cn1c(COc2ccc(C)cc2)[n+](C)c2ccccc21 | 16.7% (active)
20 | CCc1ccc(OC2(C)CCN(CCOc3ccc(C)cc3)C2)cc1 (stereo not drawn) | 3.54% (inactive)
21 | CCCNC(=O)C1(C)CCN(Cc2ccc(Cl)c(Cl)c2)C1 (stereo not drawn) | -2.21% (inactive)
22 | CCc1nc2c(OCCOc3ccccc3)cccn2c1N(C)C(=O)c1ccccc1F | -0.99% (inactive)

Row | Compound | activation
23 | COc1ccc(S(=O)(=O)N/N=C\c2ccc(OC)c(COc3ccc(C)cc3[N+](=O)[O-])c2)cc1 | 12.8% (active)
24 | Cc1ccc(CC2(C)C(=O)Nc3ccc(OC(F)(F)F)cc32)cc1 (stereo not drawn) | 6.29% (inactive)
25 | COc1cccc(NC(=O)CN(C)C(C)C(=O)Nc2ccc(C#N)cc2)c1 (stereo not drawn) | -2.21% (inactive)
26 | CCCOC(=O)c1[nH]c2c(c1C)C(=O)CC(c1cccs1)C2 (stereo not drawn) | -0.13% (inactive)
27 | COc1cccc(-c2cc3nc(NCCOc4ccccc4Cl)n(C)c(=O)c3s2)c1 | 2.56% (inactive)
28 | O=C(NCc1ccccc1)C1CCCN(S(=O)(=O)c2cccs2)C1 (stereo not drawn) | 1.44% (inactive)
29 | Cc1ccc(Cn2c(C)c(C(=O)NCc3ccccc3C(F)(F)F)sc2=O)cc1 | 0.28% (inactive)
30 | CCCNC(=O)C1(C)CCN(C(=O)c2cc(F)ccc2C)C1 (stereo not drawn) | -0.94% (inactive)
31 | COc1ccc(C(C)=O)cc1COc1ccc(Cl)c(C)c1 | -1.85% (inactive)
32 | CCNC(=O)C1(C)CCN(C(=O)c2ccccc2)C1 (stereo not drawn) | 1.33% (inactive)
33 | COc1ccc(Cn2cccc(NC(=O)Nc3ccc(C#N)cc3)c2=O)cc1 | 8.99% (active)
34 | Cc1c(C(=O)NCC2CC2)sc(=O)n1Cc1cccc(F)c1 | 1.11% (inactive)
35 | COCc1cccc(-c2csc(C(O)c3ccc(F)cc3)n2)c1 (stereo not drawn) | -0.9% (inactive)
36 | Cn1c(Nc2ccc(F)cc2)nc2cc(-c3ccsc3)sc2c1=O | 2.85% (inactive)
37 | O=C(/C=C/c1c(Cl)cccc1Cl)NCc1ccccc1 | 19.2% (active)
38 | Cc1ccc(-n2nc(C)c(/C=N/NC(=O)c3cccs3)c2Cl)cc1 | 20.9% (active)
39 | O=C(NC1CCCCCC1)c1cccnc1Sc1ccc(Cl)cc1 | 10.7% (active)
40 | Cc1ccc(NC(=O)c2ccco2)cc1 | -2.18% (inactive)
41 | CC1(C(=O)NS(=O)(=O)c2ccccc2)CCN1C(=O)c1ccccc1 (stereo not drawn) | -1.65% (inactive)
42 | Cc1cc(C(=O)N2CCCC2(C)C(=O)O)c(C)o1 (stereo not drawn) | -0.89% (inactive)
43 | COc1cccc2cc(-c3cc(=O)oc4cc(C)c(O)cc34)oc12 | 1.6% (inactive)
44 | Cc1ccc2nc(-c3ccc(SCC(=O)Nc4cc(C)on4)nc3)[nH]c2c1 | -0.33% (inactive)

Row | Compound | activation
45 | CCNC(=O)C1(C)CCCN(C(=O)c2c(C)noc2C)C1 (stereo not drawn) | 0.77% (inactive)
46 | CN1C[C@@H](CO)O[C@@H](n2cnc3c(N4CCN(CCO)CC4)ncnc32)C1 | -0.08% (inactive)
47 | Cc1ccc([C@H]2C[C@H](O)[C@@H](n3cc(COC(=O)c4ccccc4)nn3)CN2CC2CCCCC2)cc1 | 1.06% (inactive)
48 | COc1ccc(CC(=O)Nc2sc(Cc3ccccc3)c(C)c2C(N)=O)cc1 | 9.06% (active)
49 | COc1ccc(NC(=O)CCCC2CCCCC2)c(OC)c1 | -1.23% (inactive)
50 | COC(=O)C(C)Oc1ccc2c(c1)O/C(=C\c1cccc(Br)c1)C2=O (stereo not drawn) | 0.36% (inactive)
51 | COc1ccc(C(=O)c2oc3ccc(Br)cc3c2NC(C)=O)cc1 | 11.7% (active)
52 | O=C(Nc1ccc(Cl)cc1)c1csc([C@@H]2O[C@H](CO)[C@H](O)[C@H](O)[C@H]2O)n1 | -0.59% (inactive)
53 | CCCCCCCCCCOC(=O)Cn1c(COc2cccc(OC)c2)[n+](C)c2ccccc21 | 21.1% (active)
54 | c1ccc(Cn2nnc3c(NCC4CC4)ncnc32)cc1 | 2.35% (inactive)
55 | COc1ccc(CCNC(=O)Nc2ccc3c(c2)c(=O)n(C)n3C)cc1OC | 1.3% (inactive)
56 | O=C(COc1ccc(S(=O)(=O)N2CCCC2)cc1[N+](=O)[O-])N1CCCCC1 | -1.25% (inactive)
57 | CCc1ccc(Nc2ncc3c(n2)CC(c2ccco2)CC3=O)cc1 (stereo not drawn) | 9.92% (active)
58 | CCN(CCN(C)C)C(=O)c1ccc2nc(C)c(N(C)C(=O)CCc3ccccc3)n2c1 | 0.87% (inactive)
59 | CC1(C(=O)NS(=O)(=O)c2cccs2)CCN1C(=O)Cc1ccc(-c2ccccc2)cc1 (stereo not drawn) | 1.02% (inactive)
60 | C=CCC(NC(=O)Cc1ccccc1)C(=O)NCCC (stereo not drawn) | -0.94% (inactive)
61 | Clc1ccc(-c2cccc3nccn23)cc1 | -0.44% (inactive)
62 | CN(Cc1ccccc1)C(=O)c1ccc(COc2ccccc2)cc1 | -0.25% (inactive)
63 | O=C(NCc1cccnc1)c1cc(C2CCCCN2C(=O)CCc2ccccc2)on1 (stereo not drawn) | -1.7% (inactive)
64 | COc1ccc(NC(=O)C2Cc3c(-c4cccc(NC(C)=O)c4)ccnc3O2)cc1OC (stereo not drawn) | -0.44% (inactive)
65 | CCc1nc2c(OCCOc3ccc(F)cc3)cccn2c1N(C)C(=O)c1ccccc1F | 0.11% (inactive)
66 | COc1ccc(S(=O)(=O)NNC(=O)Nc2ccc(C)cc2)c(OC)c1 | 0.62% (inactive)

Row | Compound | activation
67 | CC(C)CN1CCC1(C)C(=O)Nc1ccc(OC(F)F)cc1 (stereo not drawn) | 0.55% (inactive)
68 | CCCCc1ccc(S(=O)(=O)NC(=O)C2(C)CCN2C(=O)c2c(C)noc2C)cc1 (stereo not drawn) | -2.14% (inactive)
69 | CCN(c1ccccc1)S(=O)(=O)c1ccc(C(=O)Nc2ccccc2OC)cc1 | 0.77% (inactive)
70 | CCN(CC)S(=O)(=O)c1ccc(OC)c(NC(=O)CCc2c(C)noc2C)c1 | -1.81% (inactive)
71 | CN(C)CCN(C(=O)C1=COCCO1)c1nc2ccc(Cl)cc2s1 | 1.13% (inactive)
72 | CCCOc1ccc(F)cc1-c1cc(C(=O)Nc2ccc(F)c(Cl)c2)[nH]n1 | 2.17% (inactive)
73 | COC(=O)c1ccc(Sc2ccc(F)cc2)c(N)c1 | -1.17% (inactive)
74 | CC(=O)c1sc(NC(=O)CCCOc2ccccc2C)nc1C | 9.6% (active)
75 | CCc1nc2ccc(C(=O)N3CCC(O)(Cc4ccccc4)CC3)cn2c1N(C)C(=O)Cc1ccccc1 | -0.81% (inactive)
76 | COc1ccc(CCNC(=O)C(Sc2ccccn2)c2ccccc2)cc1OC (stereo not drawn) | -0.76% (inactive)
77 | CCCc1ccc(C(O)c2ncc(-c3cccc(OC)c3)[nH]2)cc1 (stereo not drawn) | -1.27% (inactive)
78 | Cc1cc(-c2nc(C)c(-c3nnc(SCC(=O)Nc4ccccc4)n3C)s2)no1 | -2.39% (inactive)
79 | CC[C@]1(C(=O)OC)[C@H]2C(=O)N(Cc3ccccc3)C(=O)[C@H]2[C@H]2CN=C(SCc3ccccc3)N21 | -0.47% (inactive)
80 | O=C(Nc1cccn(Cc2ccccc2Cl)c1=O)NC1CCCCC1 | -3.02% (inactive)
81 | COc1ccc(-c2csc(C(O)c3cccc(Cl)c3)n2)cn1 (stereo not drawn) | -0.23% (inactive)
82 | NC(c1csc(NC(=O)Nc2cccc(C(F)(F)F)c2)n1)C1CCCCC1 (stereo not drawn) | 6.14% (inactive)
83 | Cn1c(-c2ccc(F)cc2)cnc1SCC(=O)NCc1ccco1 | -1.34% (inactive)
84 | Nc1nnn(CC(=O)N/N=C/c2ccccc2)n1 | -0.81% (inactive)
85 | Cc1cc(OCc2cc(C(=O)NCc3cc(C(C)C)no3)no2)cc(C)c1Cl | 10% (active)
86 | CC(C(=O)Nc1ccc(O)c(C(=O)O)c1)N1C(=O)/C(=C/c2cccs2)SC1=S (stereo not drawn) | -1.84% (inactive)
87 | CCCCOC(=O)c1[nH]c(C)c(C(=O)OC)c1C | -0.04% (inactive)
88 | Cc1ccc2nc(-c3ccncc3)cc(C(=O)Nc3ccc(OC(F)F)cc3)c2c1 | 13.6% (active)
